Test results: PubChem BioAssay
For some of these results: Potency and affinity values are given separately. Active and inactive are the calls of the source. How the calls were made is not given here.

Assays:
[1] = hESC survival regulators, cell-based (AID 493140); conditions: human embryonic stem cell survival screen; stronger effect = higher value;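 further: cells exposed to compounds for four days before counting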
[2] = polyglutamine-triggered caspase-3 activation inhibitors, cell-based (AID 1583); conditions: polyglutamine-induced caspase-3 activation, cell assay; stronger effect = higher value;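 tested at 10 µM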
[3] = suppressors of polyQ aggregation in yeast, 75Q-TubU reporter (AID 1593); conditions: Yeast 75Q polyglutamine aggregation reporter
[4] = rescue of polyQ-huntingtin neuronal dysfunction in worms, whole organism, C. elegans mechanosensory neurons, N-terminal huntingtin (AID 1599); conditions: touch response, stronger effect = higher value
[5] = inhibitors of mitochondrial cytochrome c release, biochemical, purified mitochondria (AID 1603); conditions: stronger effect = lower value;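 further: mouse liver mitochondria challenged with calcium chloride; signal normalized to the plate average as 100%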
[6] = inhibitors of polyQ protein aggregation (AID 1604); conditions: polyglutamine-induced protein aggregation inhibition assay; stronger effect = higher value; tested at 2.5 µM

With `CCN(CC)CC#CCOC(=O)C(O)(c1ccccc1)C1CCCCC1` (stereo unspecified) the survival [1] was 12.5 (inactive).

For `CC(C)NCC(O)c1ccc(NS(C)(=O)=O)cc1` (stereo unspecified), the survival [1] was 2.17 (inactive).

With `Cc1cnc(C(=O)NCCc2ccc(S(=O)(=O)NC(=O)NC3CCCCC3)cc2)cn1` the survival [1] was 31.5 (inactive).

In the case of `CC(C)(S)C(N)C(=O)O` (stereo unspecified), the inhibition [2] is reported as 22.3%, the score [3] is reported as 1.79 and the rescue above control [4] is reported as -1.67. The cytochrome c release ratio [5] was 0.98 and the inhibition of aggregation [6] was 94.4%.

Compound `CC(Cc1ccc(O)c(O)c1)(NN)C(=O)O` (stereo unspecified) has an inhibition [2] of 4.01%, a score [3] of 1.18 and a rescue above control [4] of -6.05. For the same compound, the cytochrome c release ratio [5] was 0.84 and the inhibition of aggregation [6] was 15.6%.

For `Cc1c(C(=O)NN2CCCCC2)nn(-c2ccc(Cl)cc2Cl)c1-c1ccc(I)cc1`, the survival [1] was 93 (inactive).

For `COc1nc(C)nc(Cl)c1NC1=NCCN1`, the survival [1] was 21 (inactive).

With `CCOC(=O)c1ccc(OC(=O)CCCCCN=C(N)N)cc1` the survival [1] was 18.2 (inactive).
